The target in test [1] is rat Opioid Receptor, Non-selective Binding, Oprm1 (gene 25601) (UniProt P33535). Put plainly: NVS_GPCR_rOpiate_NonSelective: NovaScreen (NVS) G Protein-Coupled Receptor Assay for rat Opioid Receptor, Non-selective Binding (AID 2283318). The procedure, abridged: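 Rat forebrain membranes, cell-free radioligand binding with filter-based scintillation counting, read 1.5 h after dosing. Primary screen in duplicate at 25 uM; actives retested in concentration series. Loss of signal versus DMSO baseline scored.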

In the next test the test system is NCBI gene 24521. As to the kind of experiment: NVS_IC_rKATPCh: NovaScreen (NVS) Ion Channel Assay for rat Potassium Channel, ATP-Sensitive (KATPCh) (AID 2283319). The essentials:
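Rat cortical membranes; radioligand binding at ATP-sensitive K channel site, filter-based scintillation counting 2 h after dosing. Single-point duplicate screen at 25 uM, hits rerun in concentration-response up to 50 uM; loss of signal versus DMSO.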

The target of test [2] is rat Vasopressin 1 Receptor (V1), Avpr1a (gene 25107) (UniProt P30560). As to the kind of experiment: NVS_GPCR_rV1: NovaScreen (NVS) G Protein-Coupled Receptor Assay for rat Vasopressin 1 Receptor (V1) (AID 2283316). The procedure, abridged:
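Radioligand binding on rat liver membranes, 1.5 h incubation, filter-based scintillation counting. Single 25 uM screen in duplicate; chemicals meeting threshold (e.g. 30% inhibition) run in concentration-response up to 50 uM.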

Test [3] has as its target Sodium channel protein type 1 subunit alpha (Rattus norvegicus) (UniProt P04774). As to the kind of experiment: NVS_IC_rNaCh_site2: NovaScreen (NVS) Ion Channel Assay for rat Sodium Channel, Site 2 (NaCh) (AID 2283322).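 Note: hit means loss of radioligand binding signal relative to DMSO so AC50 marks displacement.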 The procedure, abridged:
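Membranes: rat forebrain. Format: competitive radioligand displacement, filter separation, scintillation readout, 1 h exposure. Primary screen in duplicate at 25 uM; actives retested in concentration series.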

Test [4] concerns the target rat Thyrotropin Releasing Hormone Receptor (TRH), Trhr (gene 25570) (UniProt Q01717). Put plainly: NVS_GPCR_rTRH: NovaScreen (NVS) G Protein-Coupled Receptor Assay for rat Thyrotropin Releasing Hormone Receptor (TRH) (AID 2283329).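 Note: hit means lower bound tracer signal versus DMSO baseline.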 The essentials: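 Test compounds are screened at 25 uM in duplicate against radioligand binding in rat forebrain membranes, with active pairs followed up over a concentration range. Detection uses filter-based radiodetection after a 4 h exposure.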

In test [5] the target is rat Neurokinin-1 Receptor (NK1), Tacr1 (gene 24807) (UniProt P14600). As to the kind of experiment: NVS_GPCR_rNK1: NovaScreen (NVS) G Protein-Coupled Receptor Assay for rat Neurokinin-1 Receptor (NK1) (AID 2283309). The essentials: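 Rat submaxillary gland membranes; radioligand displacement read by filter-based scintillation counting after 1 h. Primary screen in duplicate at 25 uM; actives retested in concentration series; loss of binding fitted versus DMSO.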

Test [6] addresses human Neonicotinoid receptor (NNR), CHRNA2 (gene 1135) (UniProt Q15822). As to the kind of experiment: NVS_LGIC_hNNR_NBungSens: NovaScreen (NVS) Ligand-Gated Ion Channel Assay for human Neonicotinoid receptor (NNR) (AID 2283313). The essentials:
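Radioligand displacement on human neuroblastoma membranes, 2 h, filter-based scintillation counting. Primary screen in duplicate at 25 uM; chemicals passing threshold (e.g. 30% inhibition) run singleton concentration-response to 50 uM; loss of binding fitted versus DMSO.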

Test [7] concerns the target rat Neonicotinoid receptor (NNR), Chrna7 (gene 25302) (UniProt Q05941). As to the kind of experiment: NVS_LGIC_rNNR_BungSens: NovaScreen (NVS) Ligand-Gated Ion Channel Assay for rat Neonicotinoid receptor (NNR) (AID 2283315). The procedure, abridged:
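Radioligand displacement binding on rat cortical membranes, 2.5 h incubation, filtration and scintillation counting. Loss of specific binding fitted relative to DMSO.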

In test [8] the target is bovine Gamma-Aminobutyric Acid Type A Receptor BDZ, alpha 1 site (GABARa1), GABRA1 (gene 780973) (UniProt P08219). Put plainly: NVS_LGIC_bGABARa1: NovaScreen (NVS) Ligand-Gated Ion Channel Assay for bovine Gamma-Aminobutyric Acid Type A Receptor BDZ, alpha 1 site (GABARa1) (AID 2283321). The essentials:
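Radioligand competition binding on bovine cortical membranes, 0.75 h, filter-based scintillation counting. Primary single concentration 25 uM in duplicate; actives rerun in concentration-response to 50 uM max. Loss of signal fitted versus DMSO.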

In test [9] the target is rat Glutamate Metabotropic Receptor 5 (MGluR5), Grm5 (gene 24418) (UniProt P31424). Put plainly: NVS_GPCR_rmMGluR5: NovaScreen (NVS) G Protein-Coupled Receptor Assay for rat Glutamate Metabotropic Receptor 5 (MGluR5) (AID 2283307). The essentials:
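Rat whole-brain membrane preparation; filter-based radioligand binding read by scintillation counting, 1.5 h after dosing. Single-point screen at 25 uM in duplicate; hits over threshold (e.g. 30% inhibition) retested in concentration-response up to 50 uM; loss of signal vs DMSO.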

The target in test [10] is rat Neurotensin Receptor (NTS), Ntsr1 (gene 366274) (UniProt P20789). Put plainly: NVS_GPCR_rNTS: NovaScreen (NVS) G Protein-Coupled Receptor Assay for rat Neurotensin Receptor (NTS) (AID 2283308). The essentials:
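Rat forebrain membranes; radioligand binding with competitive displacement, read by filter-based scintillation counting 1 h after dosing. Primary screen in duplicate at 25 uM; actives (e.g., 30% inhibition) rerun in concentration-response up to 50 uM, loss-of-signal versus DMSO.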

Test [11] has as its target Voltage-dependent N-type calcium channel subunit alpha-1B (Rattus norvegicus) (UniProt Q02294). As to the kind of experiment: NVS_IC_rCaChN: NovaScreen (NVS) Ion Channel Assay for rat Calcium Channel, Type N (CaChN) (AID 2283317).
Test [12] addresses rat Opioid Receptor, Non-selective Sodium (Na+) Binding, Oprm1 (gene 25601) (UniProt P33535). As to the kind of experiment: NVS_GPCR_rOpiate_NonSelectiveNa: NovaScreen (NVS) G Protein-Coupled Receptor Assay for rat Opioid Receptor, Non-selective Sodium (Na+) Binding (AID 2283311). The procedure, abridged:
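Rat forebrain membranes, radioligand displacement with filter scintillation counting, 1.5 h incubation. Screened in duplicate at 25 µM; hits then run in concentration-response up to 50 µM; loss of binding fitted versus DMSO.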

For test [13], the target named is rat Somatostatin Receptor (SST), Sstr1 (gene 25033) (UniProt P28646). As to the kind of experiment: NVS_GPCR_rSST: NovaScreen (NVS) G Protein-Coupled Receptor Assay for rat Somatostatin Receptor (SST) (AID 2283314). The essentials:
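Rat forebrain membranes; radioligand displacement read by filter-based scintillation counting 1 h after dosing. Primary screen in duplicate at 25 uM. Actives (e.g., 30% inhibition) were rerun as concentration-response to 50 uM max and fitted against DMSO.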

A short description of test [14]: NVS_IC_rCaDHPRCh_L: NovaScreen (NVS) Ion Channel Assay for rat Calcium Channel, Type L, Dihydropyridine Site (CaDHPRCh_L) (AID 2283320). The procedure, abridged:
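Radioligand binding to dihydropyridine site on rat cortical membranes, filter-based scintillation counting, 1 h after dosing. Screened in duplicate at 25 uM; actives rerun in concentration-response up to 50 uM. Loss of signal versus DMSO baseline.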

Test [15] addresses rat Neurokinin-3 Receptor (NK3), Tacr3 (gene 24808) (UniProt P16177). As to the kind of experiment: NVS_GPCR_rNK3: NovaScreen (NVS) G Protein-Coupled Receptor Assay for rat Neurokinin-3 Receptor (NK3) (AID 2283310). The essentials: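 Rat cortical membranes; radioligand binding with filtration and scintillation counting, 2 h after dosing. Primary screen in duplicate at 25 uM, then concentration-response up to 50 uM; loss of binding signal relative to DMSO.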

Test [16] concerns the target rat Glutamate, NMDA Agonist Site (GluNMDA), Grin1 (gene 24408) (UniProt P35439). As to the kind of experiment: NVS_LGIC_rGluNMDA_Agonist: NovaScreen (NVS) Ligand-Gated Ion Channel Assay for rat Glutamate, NMDA Agonist Site (GluNMDA) (AID 2283327). The essentials: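 Rat forebrain membranes, radioligand binding in the agonist-site protocol; 1 h after dosing; filter-based scintillation counting. Single-concentration duplicate screen at 25 uM, then concentration-response up to 50 uM for actives; gain-of-signal vs DMSO.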

The target in test [17] is rat Gamma-Aminobutyric Acid Type A Receptor, Non-Selective (GABAR-NonSelective), Gabra1 (gene 29705) (UniProt P62813). Put plainly: NVS_LGIC_rGABAR_NonSelective: NovaScreen (NVS) Ligand-Gated Ion Channel Assay for rat Gamma-Aminobutyric Acid Type A Receptor, Non-Selective (GABAR-NonSelective) (AID 2283326). The essentials:
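Radioligand displacement on rat whole-brain extract, 1 h, filter scintillation readout; signal loss fitted versus DMSO. Primary screen in duplicate at 25 uM; hits (e.g. ≥30% inhibition) retested in concentration-response up to 50 uM.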

Records with an inconclusive call do not appear. Some compounds were tested as several samples or in several runs, with calls that do not always agree. Calls of active or inactive are those of the source. Rule for the calls: active = hit-call score of the fitted dose curve at least 0.9, where 1 is the maximum; inconclusive = response in the unintended direction; inactive = score below 0.9.

Sequence of rat Somatostatin Receptor (SST), Sstr1 (gene 25033) (P28646 whole entry, looked up): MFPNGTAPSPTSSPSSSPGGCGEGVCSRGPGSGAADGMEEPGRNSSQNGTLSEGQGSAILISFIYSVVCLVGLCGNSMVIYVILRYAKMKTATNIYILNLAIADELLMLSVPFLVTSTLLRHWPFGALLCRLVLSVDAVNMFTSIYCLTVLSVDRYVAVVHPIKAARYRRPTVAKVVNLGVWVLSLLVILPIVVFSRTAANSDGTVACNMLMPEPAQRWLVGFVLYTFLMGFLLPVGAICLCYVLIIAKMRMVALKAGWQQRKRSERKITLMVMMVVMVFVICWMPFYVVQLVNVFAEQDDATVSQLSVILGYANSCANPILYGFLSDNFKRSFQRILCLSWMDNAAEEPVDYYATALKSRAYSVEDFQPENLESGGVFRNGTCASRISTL
Sequence of bovine Gamma-Aminobutyric Acid Type A Receptor BDZ, alpha 1 site (GABARa1), GABRA1 (gene 780973) (P08219 whole entry, looked up): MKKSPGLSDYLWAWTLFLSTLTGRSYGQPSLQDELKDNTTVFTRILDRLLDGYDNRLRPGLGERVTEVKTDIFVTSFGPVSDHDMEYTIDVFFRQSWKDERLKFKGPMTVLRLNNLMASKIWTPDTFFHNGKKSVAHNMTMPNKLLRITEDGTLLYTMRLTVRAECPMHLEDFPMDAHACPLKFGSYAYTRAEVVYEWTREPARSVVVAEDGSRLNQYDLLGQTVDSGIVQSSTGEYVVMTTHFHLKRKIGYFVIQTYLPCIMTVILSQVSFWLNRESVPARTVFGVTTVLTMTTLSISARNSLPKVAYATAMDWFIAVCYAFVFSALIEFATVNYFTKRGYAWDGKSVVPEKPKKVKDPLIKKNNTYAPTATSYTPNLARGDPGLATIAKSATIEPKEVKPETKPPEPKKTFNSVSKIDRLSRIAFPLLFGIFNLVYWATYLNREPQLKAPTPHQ
Sequence of human Neonicotinoid receptor (NNR), CHRNA2 (gene 1135) (Q15822 whole entry, looked up): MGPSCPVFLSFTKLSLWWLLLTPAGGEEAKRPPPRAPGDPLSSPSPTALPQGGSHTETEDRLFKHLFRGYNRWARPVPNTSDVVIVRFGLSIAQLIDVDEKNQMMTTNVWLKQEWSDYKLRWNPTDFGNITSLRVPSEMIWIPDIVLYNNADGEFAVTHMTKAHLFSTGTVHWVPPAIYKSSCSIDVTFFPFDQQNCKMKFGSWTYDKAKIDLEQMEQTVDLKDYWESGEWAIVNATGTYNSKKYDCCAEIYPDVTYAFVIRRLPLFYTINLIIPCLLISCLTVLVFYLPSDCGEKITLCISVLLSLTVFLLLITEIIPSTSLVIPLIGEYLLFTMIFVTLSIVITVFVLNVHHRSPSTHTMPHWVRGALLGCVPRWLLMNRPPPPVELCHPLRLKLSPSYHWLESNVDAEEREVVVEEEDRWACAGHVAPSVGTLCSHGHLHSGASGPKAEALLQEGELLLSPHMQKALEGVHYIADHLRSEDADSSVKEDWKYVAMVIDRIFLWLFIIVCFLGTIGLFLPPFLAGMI
Sequence of rat Neurokinin-1 Receptor (NK1), Tacr1 (gene 24807) (P14600 whole entry, looked up): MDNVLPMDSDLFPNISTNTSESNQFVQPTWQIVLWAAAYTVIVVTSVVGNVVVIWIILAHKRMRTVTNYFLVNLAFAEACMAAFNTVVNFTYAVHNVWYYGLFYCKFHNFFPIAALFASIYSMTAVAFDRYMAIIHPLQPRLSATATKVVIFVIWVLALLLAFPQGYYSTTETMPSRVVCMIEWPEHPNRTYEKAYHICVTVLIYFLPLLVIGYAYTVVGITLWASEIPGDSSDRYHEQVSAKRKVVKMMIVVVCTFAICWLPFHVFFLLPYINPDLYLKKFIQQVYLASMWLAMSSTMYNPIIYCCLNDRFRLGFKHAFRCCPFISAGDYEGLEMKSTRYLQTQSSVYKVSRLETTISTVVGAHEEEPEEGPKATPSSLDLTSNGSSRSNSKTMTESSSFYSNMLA
Sequence of rat Thyrotropin Releasing Hormone Receptor (TRH), Trhr (gene 25570) (Q01717 whole entry, looked up): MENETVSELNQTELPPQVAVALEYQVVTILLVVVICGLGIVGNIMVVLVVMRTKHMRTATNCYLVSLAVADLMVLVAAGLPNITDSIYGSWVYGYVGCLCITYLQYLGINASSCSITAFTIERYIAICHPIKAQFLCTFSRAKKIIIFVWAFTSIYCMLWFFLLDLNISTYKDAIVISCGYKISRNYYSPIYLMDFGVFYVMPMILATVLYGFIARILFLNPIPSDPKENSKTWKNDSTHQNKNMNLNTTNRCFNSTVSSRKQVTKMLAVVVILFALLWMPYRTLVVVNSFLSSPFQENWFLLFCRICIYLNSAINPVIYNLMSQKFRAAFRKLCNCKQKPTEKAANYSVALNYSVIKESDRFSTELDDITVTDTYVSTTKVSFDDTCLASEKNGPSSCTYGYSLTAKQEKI
Sequence of rat Neonicotinoid receptor (NNR), Chrna7 (gene 25302) (Q05941 whole entry, looked up): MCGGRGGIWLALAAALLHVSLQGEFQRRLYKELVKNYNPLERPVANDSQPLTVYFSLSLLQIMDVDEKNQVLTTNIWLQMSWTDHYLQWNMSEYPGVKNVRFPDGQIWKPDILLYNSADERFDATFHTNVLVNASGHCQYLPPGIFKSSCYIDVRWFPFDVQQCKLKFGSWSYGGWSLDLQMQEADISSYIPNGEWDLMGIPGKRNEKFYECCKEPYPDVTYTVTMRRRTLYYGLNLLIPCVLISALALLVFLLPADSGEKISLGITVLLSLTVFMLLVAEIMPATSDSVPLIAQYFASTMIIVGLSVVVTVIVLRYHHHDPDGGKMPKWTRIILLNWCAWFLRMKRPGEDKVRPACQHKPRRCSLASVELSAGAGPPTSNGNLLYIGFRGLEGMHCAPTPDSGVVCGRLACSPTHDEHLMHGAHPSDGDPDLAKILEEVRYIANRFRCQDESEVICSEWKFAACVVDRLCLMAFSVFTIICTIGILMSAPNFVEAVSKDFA
Sequence of rat Opioid Receptor, Non-selective Binding, Oprm1 (gene 25601) (P33535 whole entry, looked up): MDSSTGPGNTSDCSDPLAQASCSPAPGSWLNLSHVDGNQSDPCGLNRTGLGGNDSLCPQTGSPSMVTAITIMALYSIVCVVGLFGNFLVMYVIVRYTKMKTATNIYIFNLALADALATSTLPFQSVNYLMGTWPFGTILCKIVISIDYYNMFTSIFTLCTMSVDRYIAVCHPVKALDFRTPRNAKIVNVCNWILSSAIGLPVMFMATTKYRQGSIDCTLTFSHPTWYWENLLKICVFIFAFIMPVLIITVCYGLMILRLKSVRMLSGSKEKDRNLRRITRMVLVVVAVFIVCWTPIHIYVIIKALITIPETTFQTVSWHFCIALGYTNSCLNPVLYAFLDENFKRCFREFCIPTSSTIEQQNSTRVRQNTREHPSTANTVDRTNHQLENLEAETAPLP
Sequence of rat Opioid Receptor, Non-selective Sodium (Na+) Binding, Oprm1 (gene 25601) (P33535 whole entry, looked up): as above
Sequence of rat Gamma-Aminobutyric Acid Type A Receptor, Non-Selective (GABAR-NonSelective), Gabra1 (gene 29705) (P62813 whole entry, looked up): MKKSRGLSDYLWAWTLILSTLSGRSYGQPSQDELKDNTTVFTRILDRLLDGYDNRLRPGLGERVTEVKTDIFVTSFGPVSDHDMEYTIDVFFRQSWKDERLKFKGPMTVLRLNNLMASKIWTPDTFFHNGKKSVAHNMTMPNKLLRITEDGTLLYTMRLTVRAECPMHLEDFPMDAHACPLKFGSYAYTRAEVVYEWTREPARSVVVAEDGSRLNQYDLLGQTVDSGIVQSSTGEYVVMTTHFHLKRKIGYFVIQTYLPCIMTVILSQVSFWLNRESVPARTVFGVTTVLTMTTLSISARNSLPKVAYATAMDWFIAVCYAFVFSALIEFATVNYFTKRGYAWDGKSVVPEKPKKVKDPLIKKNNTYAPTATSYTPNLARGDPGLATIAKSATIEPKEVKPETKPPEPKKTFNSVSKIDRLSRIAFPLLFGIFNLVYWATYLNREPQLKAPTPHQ
Sequence of rat Vasopressin 1 Receptor (V1), Avpr1a (gene 25107) (P30560 whole entry, looked up): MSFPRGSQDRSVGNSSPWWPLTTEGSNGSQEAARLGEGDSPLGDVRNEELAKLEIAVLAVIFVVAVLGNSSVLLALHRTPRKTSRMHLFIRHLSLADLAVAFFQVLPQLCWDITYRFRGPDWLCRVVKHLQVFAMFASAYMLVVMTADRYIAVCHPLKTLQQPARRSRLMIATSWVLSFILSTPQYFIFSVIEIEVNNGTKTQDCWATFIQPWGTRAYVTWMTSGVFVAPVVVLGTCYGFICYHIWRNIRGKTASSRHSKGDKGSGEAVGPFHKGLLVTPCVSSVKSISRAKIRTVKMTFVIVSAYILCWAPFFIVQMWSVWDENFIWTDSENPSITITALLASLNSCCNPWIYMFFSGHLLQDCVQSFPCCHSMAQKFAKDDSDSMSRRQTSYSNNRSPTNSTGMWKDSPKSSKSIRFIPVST
Sequence of rat Neurokinin-3 Receptor (NK3), Tacr3 (gene 24808) (P16177 whole entry, looked up): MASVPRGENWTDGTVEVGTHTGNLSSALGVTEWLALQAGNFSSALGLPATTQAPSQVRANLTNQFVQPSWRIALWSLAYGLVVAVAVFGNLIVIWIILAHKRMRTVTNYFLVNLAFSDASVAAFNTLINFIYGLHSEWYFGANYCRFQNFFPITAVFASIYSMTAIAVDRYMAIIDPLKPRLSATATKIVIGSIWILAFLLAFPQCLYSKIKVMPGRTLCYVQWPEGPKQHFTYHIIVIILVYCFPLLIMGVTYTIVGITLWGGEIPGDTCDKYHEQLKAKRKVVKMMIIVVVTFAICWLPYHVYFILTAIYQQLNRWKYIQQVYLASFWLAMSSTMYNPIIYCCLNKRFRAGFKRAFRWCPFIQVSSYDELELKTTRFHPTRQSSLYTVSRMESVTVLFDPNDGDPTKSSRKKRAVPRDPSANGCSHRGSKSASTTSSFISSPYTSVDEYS

Take `CCOc1cc(C(C)(C)C)ccc1C1COC(c2c(F)cccc2F)=N1` (stereo not drawn): the compound was called inactive (in test [1]; in the test with NCBI gene 24521).

In the case of `COc1cc(OC)nc(NC(=O)NS(=O)(=O)c2ncccc2OCC(F)(F)F)n1`, the concentration at half-maximal activity (AC50) (as a rule, the concentration giving half of the maximal activity seen) in test [2] is 16.4 µM (active).

With `CCN(CC)C(=O)C(C)Oc1cccc2ccccc12` (stereo not drawn), the result in [1], in [3] and in [4] was inactive. Moreover, the AC50 in test [4] was 42.2 µM (active).

On to `Cn1c(-c2ccccc2)cc(-c2ccccc2)[n+]1C`, for which, in test [5], the outcome was inactive. Also, the AC50 in test [3] was 2.36 µM (active).

In the case of `CN/C(=N\[N+](=O)[O-])NCc1cnc(Cl)s1`, the AC50 was 10.1 µM (active) in test [6] and 25 µM (active) in test [7].

For the compound `N#CN=C1SCCN1Cc1ccc(Cl)nc1`, the figures for the AC50 in test [6] and in test [7] were 4.45 µM (active) and 5.39 µM (active), respectively. Also, the compound was called inactive in test [8].

In the case of `COC(=O)N(C(=O)N1CO[C@@]2(C(=O)OC)Cc3cc(Cl)ccc3C2=N1)c1ccc(OC(F)(F)F)cc1`, in [7], the outcome was inactive.

As to `Nc1c(Cl)c(Cl)nc(C(=O)O)c1Cl`, the call in test [9] and in test [4] was inactive.

`O=C(Nc1ccccc1-c1ccc(Cl)cc1)c1cccnc1Cl`: the compound was called inactive in test [10] and in [8].

On to `Cc1cc(C)nc(Nc2ccccc2)n1`, for which the outcome in [5] and in test [3] was inactive.

Take `COP(=O)(OC)O/C(C)=C/C(=O)N(C)C`: the compound was classed as inactive (in the test with NCBI gene 24521; in [8]).

Regarding `N#Cc1c[nH]cc1-c1cccc2c1OC(F)(F)O2`, the result in [11] and in test [3] was inactive.

For `CCCN(CC)CC1COC2(CCC(C(C)(C)C)CC2)O1` (stereo not drawn), the values for the half-maximal activity concentration (AC50) in [12] and in test [3] were 13.8 µM (active) and 0.822 µM (active), respectively. For the same compound, the compound was classed as inactive in [1].

Turning to `CCNP(=S)(OC)O/C(C)=C/C(=O)OC(C)C` (stereo not drawn), the result in [5] was inactive.

For the compound `CCOP(=O)(OCC)Oc1nc(Cl)c(Cl)cc1Cl`, the AC50 in test [12] was 25 µM (active); in test [13], 6.64 µM (active); in [1], 11.1 µM (active).

`CC1(C)C(C=C(Cl)Cl)C1C(=O)OC(C#N)c1cccc(Oc2ccccc2)c1` (stereo not drawn): the AC50 was 25 µM (active) in test [6] and 9.51 µM (active) in [14].

As for `CCOC(=O)C(C)OC(=O)c1cc(Oc2ccc(C(F)(F)F)cc2Cl)ccc1[N+](=O)[O-]` (stereo not drawn), the AC50 in test [13] was 41.1 µM (active); in test [14], 25 µM (active). In addition, in test [4], the compound was classed as inactive.

In the case of `Cc1ccc(N=CN(C)C=Nc2ccc(C)cc2C)c(C)c1`, the result in test [6] was inactive.

As for `COCC(C)N(C(=O)CCl)c1c(C)csc1C` (stereo not drawn), the AC50 in test [12] is 16 µM (active). Also, the call in test [1] was inactive.

For `CCCCC(C#N)(Cn1cncn1)c1ccc(Cl)cc1` (stereo not drawn), the result in test [15] and in test [14] was inactive. Further, the AC50 is 1.98 µM (active) in test [2] and 25 µM (active) in [3].

For the compound `O=C1C2CC=CCC2C(=O)N1SC(Cl)(Cl)Cl` (stereo not drawn), the compound was called inactive in [12]. In test [13], the AC50 is 5.93 µM (active).

As for `CCCC(=NOCC)C1=C(O)CC(CC(C)SCC)CC1=O` (stereo not drawn), the compound was called inactive in [1].

On to `CC(C)N1C(=O)c2ccccc2NS1(=O)=O`, for which the outcome (in the test on NCBI gene 24521; in [16]) was inactive.

For `COP(=S)(OC)SCn1nnc2ccccc2c1=O`, the compound was called inactive in the test with NCBI gene 24521.

As to `COC(=O)c1c(C(F)F)nc(C(F)(F)F)c(C2=NCCS2)c1CC(C)C`, the call in test [17] was inactive.

With `COC(=O)NS(=O)(=O)c1ccc(N)cc1`, the compound was classed as inactive in [17].

With `CN=C=S`, the outcome in test [16] was inactive.
